In PubChem BioAssay:
Activity calls are given as the source filed them.

Columns and labels:
Albumin (Bos taurus) = Albumin (Bos taurus) (UniProt P02769); test: bovine serum albumin binders on microarray, profiling panel, artefact control for SMM control protein annotation, biochemical, small-molecule microarray, Alexa647 label, 635/667 nm fluorescence (AID 1118); conditions: BSA-A647 binding, fluorescence 635 nm, higher = more signal;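 note: score merges 667 nm emission intensity and signal-to-noise per printed compound spot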
[1] = small-molecule microarray binders of probe aXIP, primary screen, biochemical, NeuroSMM set, 635/667 nm fluorescence (AID 1119); conditions: higher = more signal, called active from +8 up or from −8 down;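 note: probe is the protein aXip251-270 applied at 1 µg/mL to compound-printed slides; binding of probe to printed compounds measured as 667 nm fluorescence plus signal to noise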
[2] = small-molecule binders of probe aNOTCH3, primary screen, biochemical, small-molecule microarray, 635/667 nm fluorescence (AID 1120); conditions: higher = more signal;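 note: probe is a biotin-tagged antibody raised against NOTCH3 rather than NOTCH3 protein; score merges spot fluorescence near 667 nm with spot signal to noise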
[3] = small-molecule binders of probe aNOTCH2, primary screen, biochemical, small-molecule microarray, 635/667 nm fluorescence (AID 1121); conditions: higher = more signal;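 note: score merges feature fluorescence read at 667 nm with its signal to noise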
[4] = molecular target: Carbonic anhydrase 2 (Homo sapiens) (UniProt P00918); test: CAII small-molecule binders, profiling panel, biochemical, small-molecule microarray, Alexa647-labelled CAII (AID 1122); conditions: CAII-A647 binding fluorescence, higher = more signal
[5] = COS7 lysate on small-molecule microarray, probe aHis, 635 nm (AID 1123); conditions: COS7 cell lysate, fluorescence, higher = more signal;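 note: z-score combines 667nm fluorescence intensity with signal-to-noise per printed compound spot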
[6] = compound binding in COS7 lysate, probe aLAP1, primary screen, cell lysate, small-molecule microarray (AID 1124); conditions: probe aLAP1, fluorescence, higher = more signal;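 note: lysate comes from COS7 cells expressing LAP1 and is applied at 0.3 µg/mL; score merges spot fluorescence near 667 nm with signal-to-noise over triplicate slides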
Sam68 (KHDRBS1) = test: Sam68 small-molecule binders, primary screen, biochemical, small-molecule microarray, 635 nm fluorescence (AID 1125); conditions: small-molecule microarray binding, higher = more signal;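 note: score merges 667 nm channel intensity with signal to noise over triplicate slides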
[7] = system: Chordin-like protein 2 (CHRDL2); test: CHRDL2 small-molecule binders, primary screen, biochemical, small-molecule microarray, 635 nm fluorescence (AID 1126); conditions: small-molecule microarray binding, fluorescence 635 nm; higher = more signal;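 note: printed compound slides probed with Chrdl2 protein at 4 µg/mL for 1 h at 4 C; score merges 667 nm emission intensity with signal to noise over three replicate slides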
[8] = molecular target: Concanavalin-A (Canavalia ensiformis) (UniProt P02866); test: ConA small-molecule binders, primary screen, artefact control for SMM control protein annotation, biochemical, small-molecule microarray, Alexa647 label, 635 nm (AID 1127); conditions: ConA-A647 binding fluorescence, higher = more signal;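 note: z combines 667 nm emission intensity with signal-to-noise across three replicate slides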
[9] = anti-His antibody binders, primary screen, artefact control for SMM control protein annotation, biochemical, small-molecule microarray, 635 nm fluorescence (AID 1128); conditions: anti-His Alexa647 antibody binding, higher = more signal;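 note: score merges feature fluorescence with signal-to-noise for each printed compound spot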
[10] = system: Human papillomavirus type 1a E7 protein (residues 1-88); test: HPV1a E7 small-molecule binders, primary screen, biochemical, small-molecule microarray, residues 1-88, 635 nm (AID 1129); conditions: small-molecule microarray binding, fluorescence 635 nm; higher = more signal
[11] = molecular target: Focal adhesion kinase 1 (Homo sapiens) (UniProt Q05397); test: small-molecule microarray binders of FAK, primary screen, biochemical, 635/667 nm fluorescence, BSA, DTT (AID 1130); conditions: PTK2 binding, 635 nm fluorescence, higher = more signal;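 note: composite of spot emission at 667 nm and signal to noise over triplicate slides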
[12] = system: Fibrinogen (Alexa647-labelled); test: fibrinogen binders on compound microarrays, profiling panel, artefact control for SMM control-protein annotation, biochemical, small-molecule microarray, 635/667 nm fluorescence (AID 1131); conditions: fibrinogen-A647 binding fluorescence, higher = more signal;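 note: z-score merges 667 nm fluorescence with per-spot signal-to-noise over triplicate slides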
[13] = molecular target: Follistatin (Homo sapiens) (UniProt P19883); test: follistatin binders on small-molecule microarrays, primary screen, biochemical, small-molecule microarray, 635/667 nm fluorescence (AID 1132); conditions: FST binding, 635 nm fluorescence, higher = more signal
[14] = molecular target: Fibroblast growth factor 2 (Homo sapiens) (UniProt P09038); test: FGF2 binders on small-molecule microarrays, primary screen, biochemical, small-molecule microarray, 635/667 nm fluorescence (AID 1133); conditions: small-molecule microarray binding, FGF2, fluorescence 635/667; higher = more signal
[15] = mitochondrial membrane potential change in A549 cells, profiling panel, cell-based, JC-1 fluorescence, basal, 24 h, 100 nL (AID 1138); conditions: higher = more signal;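 note: A549 lung adenocarcinoma cells under basal conditions with no added stimulus; test concentration not given here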
Lefty1 = Lefty1 binders on small-molecule microarrays, primary screen, biochemical, small-molecule microarray, 635/667 nm fluorescence (AID 1139); conditions: small-molecule microarray binding, fluorescence 635/667; higher = more signal
[16] = system: wheat germ agglutinin (Triticum aestivum), Alexa647-labelled; test: wheat germ agglutinin binders on compound microarrays, profiling panel, artefact control for SMM control-protein annotation, biochemical, small-molecule microarray, 635/667 nm fluorescence (AID 1140); conditions: WGA-A647 binding, 635 nm fluorescence, higher = more signal;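 note: score merges 667 nm feature emission with signal to noise over triplicate slides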
[17] = molecular target: Luciferin 4-monooxygenase (Photinus pyralis) (UniProt P08659); test: firefly luciferase enzyme inhibitors, primary screen, biochemical, luminescence, purified enzyme, 2006 set (AID 1141); conditions: SteadyGlo luminescence, 30 min, higher = more signal, called active from +8 up or from −8 down;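 note: cell-free assay with purified firefly luciferase at 100 ng per well in PBS; test concentration not given here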
Sequence of Luciferin 4-monooxygenase (Photinus pyralis) (P08659 whole entry, looked up): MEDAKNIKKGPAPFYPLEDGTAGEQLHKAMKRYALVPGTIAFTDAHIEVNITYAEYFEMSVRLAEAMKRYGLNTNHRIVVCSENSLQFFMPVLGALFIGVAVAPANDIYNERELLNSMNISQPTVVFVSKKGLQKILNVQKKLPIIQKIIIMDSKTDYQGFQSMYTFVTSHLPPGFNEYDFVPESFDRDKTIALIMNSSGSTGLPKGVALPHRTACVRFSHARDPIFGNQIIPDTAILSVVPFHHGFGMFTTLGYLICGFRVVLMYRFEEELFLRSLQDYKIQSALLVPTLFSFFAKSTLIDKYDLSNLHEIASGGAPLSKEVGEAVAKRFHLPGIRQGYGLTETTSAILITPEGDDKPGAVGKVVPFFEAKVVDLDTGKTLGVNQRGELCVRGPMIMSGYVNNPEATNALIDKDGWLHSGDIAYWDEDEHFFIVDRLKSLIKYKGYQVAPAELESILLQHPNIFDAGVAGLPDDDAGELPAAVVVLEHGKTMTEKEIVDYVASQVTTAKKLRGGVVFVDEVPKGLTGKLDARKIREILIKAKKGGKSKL

Sequence of Fibroblast growth factor 2 (Homo sapiens) (P09038 whole entry, looked up): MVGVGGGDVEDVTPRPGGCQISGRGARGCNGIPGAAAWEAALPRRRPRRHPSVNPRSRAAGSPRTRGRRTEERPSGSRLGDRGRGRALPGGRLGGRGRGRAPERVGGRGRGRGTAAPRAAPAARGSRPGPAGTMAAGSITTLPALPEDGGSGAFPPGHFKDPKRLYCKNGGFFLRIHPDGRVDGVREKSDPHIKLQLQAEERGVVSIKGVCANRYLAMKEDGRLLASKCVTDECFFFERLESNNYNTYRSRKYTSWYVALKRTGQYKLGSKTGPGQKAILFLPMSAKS
Sequence of Focal adhesion kinase 1 (Homo sapiens) (Q05397 whole entry, looked up): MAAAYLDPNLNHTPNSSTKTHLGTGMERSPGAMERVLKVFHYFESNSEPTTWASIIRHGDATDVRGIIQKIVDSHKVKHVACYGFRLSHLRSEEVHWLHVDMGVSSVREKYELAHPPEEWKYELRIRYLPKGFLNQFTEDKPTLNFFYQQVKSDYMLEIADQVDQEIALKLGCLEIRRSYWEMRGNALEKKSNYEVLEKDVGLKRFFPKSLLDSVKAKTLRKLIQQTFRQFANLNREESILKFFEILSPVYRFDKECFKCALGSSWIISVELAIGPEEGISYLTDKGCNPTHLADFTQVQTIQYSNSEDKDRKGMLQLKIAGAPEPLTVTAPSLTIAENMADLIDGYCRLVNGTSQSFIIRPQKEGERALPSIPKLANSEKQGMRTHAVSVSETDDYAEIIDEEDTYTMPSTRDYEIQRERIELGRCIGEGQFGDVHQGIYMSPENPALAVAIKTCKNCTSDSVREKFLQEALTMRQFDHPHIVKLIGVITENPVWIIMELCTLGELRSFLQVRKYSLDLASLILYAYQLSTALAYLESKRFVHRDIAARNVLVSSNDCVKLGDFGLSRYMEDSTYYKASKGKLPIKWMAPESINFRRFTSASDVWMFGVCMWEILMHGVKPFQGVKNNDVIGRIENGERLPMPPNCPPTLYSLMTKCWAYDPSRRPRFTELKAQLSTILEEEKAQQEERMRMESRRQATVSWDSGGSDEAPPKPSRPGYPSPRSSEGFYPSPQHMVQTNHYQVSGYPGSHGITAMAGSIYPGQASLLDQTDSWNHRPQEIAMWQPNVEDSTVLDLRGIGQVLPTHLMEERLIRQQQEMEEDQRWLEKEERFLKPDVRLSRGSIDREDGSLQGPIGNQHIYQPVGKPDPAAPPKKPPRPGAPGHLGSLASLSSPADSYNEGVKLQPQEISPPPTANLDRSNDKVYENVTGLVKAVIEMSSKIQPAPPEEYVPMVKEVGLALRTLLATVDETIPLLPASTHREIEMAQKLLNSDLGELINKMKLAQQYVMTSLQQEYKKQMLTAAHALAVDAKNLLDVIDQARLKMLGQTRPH
Sequence of Albumin (Bos taurus) (P02769 whole entry, looked up): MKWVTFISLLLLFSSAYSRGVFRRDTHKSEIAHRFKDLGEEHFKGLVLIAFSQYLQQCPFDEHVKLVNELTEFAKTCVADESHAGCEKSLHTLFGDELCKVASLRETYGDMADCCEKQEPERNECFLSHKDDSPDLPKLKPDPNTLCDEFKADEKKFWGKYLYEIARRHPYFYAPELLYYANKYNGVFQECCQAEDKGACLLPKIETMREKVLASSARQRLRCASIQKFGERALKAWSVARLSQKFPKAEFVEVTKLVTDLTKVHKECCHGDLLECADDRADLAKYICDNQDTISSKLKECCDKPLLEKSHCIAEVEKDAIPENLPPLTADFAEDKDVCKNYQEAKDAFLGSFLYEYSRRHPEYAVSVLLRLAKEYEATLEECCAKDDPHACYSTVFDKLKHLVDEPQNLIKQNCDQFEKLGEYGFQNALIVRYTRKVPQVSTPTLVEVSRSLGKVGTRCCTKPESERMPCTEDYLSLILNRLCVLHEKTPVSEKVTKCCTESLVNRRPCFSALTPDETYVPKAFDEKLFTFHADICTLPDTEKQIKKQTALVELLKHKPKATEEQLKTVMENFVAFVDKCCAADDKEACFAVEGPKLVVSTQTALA
Sequence of Concanavalin-A (Canavalia ensiformis) (P02866 whole entry, looked up): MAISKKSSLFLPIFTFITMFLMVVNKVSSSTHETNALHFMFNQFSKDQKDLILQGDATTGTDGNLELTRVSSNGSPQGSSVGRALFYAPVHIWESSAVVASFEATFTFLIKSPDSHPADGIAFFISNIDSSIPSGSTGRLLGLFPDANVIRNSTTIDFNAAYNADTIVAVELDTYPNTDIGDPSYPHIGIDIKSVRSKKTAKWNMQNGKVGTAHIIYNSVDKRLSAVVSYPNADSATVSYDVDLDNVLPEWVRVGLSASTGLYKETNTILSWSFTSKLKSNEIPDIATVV
Sequence of Follistatin (Homo sapiens) (P19883 whole entry, looked up): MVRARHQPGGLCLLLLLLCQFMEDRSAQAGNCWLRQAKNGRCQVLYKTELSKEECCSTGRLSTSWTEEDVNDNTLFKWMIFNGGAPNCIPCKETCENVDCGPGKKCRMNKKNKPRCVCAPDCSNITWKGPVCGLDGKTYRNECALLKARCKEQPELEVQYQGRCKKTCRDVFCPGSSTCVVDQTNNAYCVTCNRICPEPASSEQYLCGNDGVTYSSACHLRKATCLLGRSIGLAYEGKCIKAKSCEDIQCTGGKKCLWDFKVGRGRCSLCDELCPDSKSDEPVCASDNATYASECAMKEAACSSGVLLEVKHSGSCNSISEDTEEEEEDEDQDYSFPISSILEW

COc1ccc(C(=O)Nc2ccc(CN3C(=O)[C@]4(O[C@H](CC(=O)N5CCC[C@H]5CO)[C@@H]([Si](C)(C)c5ccc(OC)cc5)[C@@H]4C)c4ccccc43)cc2)cc1
composite z-score (Albumin (Bos taurus)): -0.398
composite Z-score [1]: 0.0524 (inactive)
composite z-score [2]: 0.218
composite z-score [3]: -0.0681
composite z-score [4]: 0.298
composite z-score [5]: 1.72
composite z-score [6]: 0.394
composite z-score (Sam68 (KHDRBS1)): 1.29
composite z-score [7]: 0.666
composite z-score [8]: 0.884
composite z-score [9]: 1.91
composite z-score [10]: 1.15
composite z-score [11]: 0.297
composite z-score [12]: 0.81
composite z-score [13]: 1.06
composite z-score [14]: 1.44
z-score [15]: 0.195
composite z-score (Lefty1): 0.942
composite z-score [16]: 0.601
z-score [17]: -1.08 (inactive)

CC(C)[Si](C#CCCCC#N)(Oc1ccccc1Br)C(C)C
composite z-score (Albumin (Bos taurus)): 0.435
composite Z-score [1]: 0.147 (inactive)
composite z-score [2]: -0.0377
composite z-score [3]: -0.092
composite z-score [4]: 0.508
composite z-score [5]: 0.51
composite z-score [6]: 0.0245
composite z-score (Sam68 (KHDRBS1)): 0.993
composite z-score [7]: 0.299
composite z-score [8]: 0.912
composite z-score [9]: 0.259
composite z-score [10]: 0.725
composite z-score [11]: 0.3
composite z-score [12]: 0.709
composite z-score [13]: 0.269
composite z-score [14]: 0.223
z-score [15]: -0.0477
composite z-score (Lefty1): 0.55
composite z-score [16]: 0.327
z-score [17]: -0.277 (inactive)

Cc1ccc(/C=C/C=O)cc1
composite z-score (Albumin (Bos taurus)): 0.931
composite Z-score [1]: 0.421 (inactive)
composite z-score [2]: -0.217
composite z-score [3]: -0.117
composite z-score [4]: -0.287
composite z-score [5]: 0.206
composite z-score [6]: 0.127
composite z-score (Sam68 (KHDRBS1)): -0.912
composite z-score [7]: 0.24
composite z-score [8]: -0.156
composite z-score [9]: -0.0082
composite z-score [10]: -0.872
composite z-score [11]: -0.0083
composite z-score [12]: 0.698
composite z-score [13]: -0.186
composite z-score [14]: -0.245
z-score [15]: 0.843
composite z-score (Lefty1): -0.709
composite z-score [16]: 0.0368
z-score [17]: -1.19 (inactive)

CN(C)C(=O)[C@]1(Cc2ccccc2)N=C(c2ccc(OCCCO)cc2)O[C@@H]1c1ccccc1N=[N+]=[N-]
composite z-score (Albumin (Bos taurus)): 0.784
composite Z-score [1]: 0.431 (inactive)
composite z-score [2]: 0.23
composite z-score [3]: -0.0145
composite z-score [4]: 0.782
composite z-score [5]: 2.12
composite z-score [6]: 0.764
composite z-score (Sam68 (KHDRBS1)): 1.32
composite z-score [7]: -0.199
composite z-score [8]: 1.1
composite z-score [9]: 2.47
composite z-score [10]: 1.2
composite z-score [11]: 0.203
composite z-score [12]: 0.96
composite z-score [13]: 1.33
composite z-score [14]: 1.63
z-score [15]: 0.702
composite z-score (Lefty1): 0.244
composite z-score [16]: 0.702
z-score [17]: -5.05 (inactive)

C[N+](C)(C)CCCC[C@@H]1NC(=O)[C@@H]2C[C@H](C(=O)NCCCCCN)[C@H](c3ccc(O)cc3)N2C1=O
composite z-score (Albumin (Bos taurus)): 0.877
composite Z-score [1]: 1.01 (inactive)
composite z-score [2]: 0.363
composite z-score [3]: 0.154
composite z-score [4]: 0.72
composite z-score [5]: 1.53
composite z-score [6]: 1.02
composite z-score (Sam68 (KHDRBS1)): 1.19
composite z-score [7]: 0.248
composite z-score [8]: 1.15
composite z-score [9]: 2.08
composite z-score [10]: 1.05
composite z-score [11]: 0.0992
composite z-score [12]: 0.927
composite z-score [13]: 1.4
composite z-score [14]: 1.8
z-score [15]: 0.962
composite z-score (Lefty1): 1.64
composite z-score [16]: 0.87
z-score [17]: -1.26 (inactive)

COC(=O)C(CC#Cc1ccc2c(c1)[C@]1(C(=O)N2)[C@H](c2ccccc2OCCO)N2[C@H](c3ccccc3)[C@H](c3ccccc3)OC(=O)[C@H]2[C@@H]1C(=O)O)C(=O)OC
composite z-score (Albumin (Bos taurus)): 0.573
composite Z-score [1]: 0.0066 (inactive)
composite z-score [2]: 0.194
composite z-score [3]: -0.1
composite z-score [4]: 0.367
composite z-score [5]: 1.7
composite z-score [6]: 0.375
composite z-score (Sam68 (KHDRBS1)): 1.3
composite z-score [7]: 0.132
composite z-score [8]: 1.09
composite z-score [9]: 1.94
composite z-score [10]: 1.16
composite z-score [11]: 0.411
composite z-score [12]: 0.765
composite z-score [13]: 0.206
composite z-score [14]: 0.36
z-score [15]: 0.621
composite z-score (Lefty1): 0.284
composite z-score [16]: 0.702
z-score [17]: -2.37 (inactive)

CS(=O)(=O)CCOC(=O)C1=CC(CCCO)=CC(c2ccc(CN3CCCC3)cc2)N(Cc2cccc(OC(F)(F)F)c2)C=C1C(=O)OCCS(C)(=O)=O (stereo not given)
composite z-score (Albumin (Bos taurus)): 0.0883
composite Z-score [1]: 0.25 (inactive)
composite z-score [2]: 0.111
composite z-score [3]: -0.0254
composite z-score [4]: 0.454
composite z-score [5]: 1.16
composite z-score [6]: 0.0212
composite z-score (Sam68 (KHDRBS1)): 1.26
composite z-score [7]: 0.379
composite z-score [8]: 0.644
composite z-score [9]: 1.26
composite z-score [10]: 1.09
composite z-score [11]: 0.366
composite z-score [12]: 0.675
composite z-score [13]: 0.962
composite z-score [14]: 0.964
z-score [15]: 3.17
composite z-score (Lefty1): 0.889
composite z-score [16]: 0.404
z-score [17]: -2.68 (inactive)

COCCOC(=O)N1C(=O)[C@@]2(c3cc(C#CC4(O)CCCCCC4)ccc31)[C@H](c1ccccc1OCCO)N1[C@H](c3ccccc3)[C@H](c3ccccc3)OC(=O)[C@H]1[C@@H]2C(=O)N1CCc2cc(OC)c(OC)cc2C1
composite z-score (Albumin (Bos taurus)): 0.223
composite Z-score [1]: 0.758 (inactive)
composite z-score [2]: 0.0039
composite z-score [3]: -0.0817
composite z-score [4]: 0.527
composite z-score [5]: 1.89
composite z-score [6]: 0.612
composite z-score (Sam68 (KHDRBS1)): 1.29
composite z-score [7]: -0.225
composite z-score [8]: 1.13
composite z-score [9]: 2.27
composite z-score [10]: 1.23
composite z-score [11]: 0.669
composite z-score [12]: 0.895
composite z-score [13]: 0.653
composite z-score [14]: 0.461
z-score [15]: -0.932
composite z-score (Lefty1): 0.8
composite z-score [16]: 0.632
z-score [17]: -0.022 (inactive)

CC(C)CNC(=O)[C@@]1(Cc2ccccc2I)c2ccccc2C(=O)N(Cc2ccccc2C(F)(F)F)[C@H]1c1ccc(CO)cc1
composite z-score (Albumin (Bos taurus)): 0.212
composite Z-score [1]: 0.117 (inactive)
composite z-score [2]: -0.234
composite z-score [3]: 0.0344
composite z-score [4]: 0.417
composite z-score [5]: 0.959
composite z-score [6]: 0.393
composite z-score (Sam68 (KHDRBS1)): 0.432
composite z-score [7]: -0.731
composite z-score [8]: -0.0801
composite z-score [9]: 0.657
composite z-score [10]: 0.0788
composite z-score [11]: -0.287
composite z-score [12]: -0.105
composite z-score [13]: -0.239
composite z-score [14]: -0.217
z-score [15]: -0.171
composite z-score (Lefty1): -0.639
composite z-score [16]: 0.34
z-score [17]: 0.654 (inactive)

CC(=O)Nc1cc(Br)ccc1C(=O)NCc1ccccc1
composite z-score (Albumin (Bos taurus)): 0.744
composite Z-score [1]: -0.34 (inactive)
composite z-score [2]: -0.0311
composite z-score [3]: -0.123
composite z-score [4]: 0.23
composite z-score [5]: 1.18
composite z-score [6]: -0.458
composite z-score (Sam68 (KHDRBS1)): 0.494
composite z-score [7]: -0.141
composite z-score [8]: 0.811
composite z-score [9]: 0.69
composite z-score [10]: 0.6
composite z-score [11]: 0.265
composite z-score [12]: 0.402
composite z-score [13]: -0.0708
composite z-score [14]: -0.327
z-score [15]: 2.26
composite z-score (Lefty1): -0.285
composite z-score [16]: 0.674
z-score [17]: -0.65 (inactive)
